High-throughput results: PubChem BioAssay, University of Kansas High Throughput Screening Laboratory
The full list was thinned out, with hits kept by preference.
Pf apPOL inh: Pf-apPOL inhibitors, biochemical, fluorescence; Recombinant Pf-apPOL, molecular beacon fluorescence, 1.5 h; inhibition, % at 10 µM; AID 1794808, 2022; hit rate 0.25% among 210,000
mHTT CaM bind: mutant huntingtin-calmodulin interaction inhibitors – biochemical, AlphaScreen, primary screen | AlphaScreen His-mHTT/GST-CaM binding, luminescence | inhibition, % at 15 µM | hit rate 3.6% among 190,000 | AID 1671202, 2021;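 note: 0% = both proteins with DMSO and 100% = one protein alone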
An asterisk follows results filed as active. Cut-off read from the data, not from the text of the source: active = inhibition above about 50%; inactive = the rest.

Results for CCOC(=O)c1ccc(CNC(=O)N2CCc3c(nc(-c4ccccc4)[nH]c3=O)C2)cc1 ?
Pf apPOL inh: -3.4; mHTT CaM bind: 3.7

Results for Cc1ccccc1NC(=O)C1CC(Cl)=CCC1C(=O)O (centres undefined) ?
Pf apPOL inh: 64.4*; mHTT CaM bind: -3.9

What do the screens show for `Cc1occc1C(=O)Nc1sc2c(c1C(N)=O)CCCCCC2`?
Pf apPOL inh: -1.2; mHTT CaM bind: 1.6

Results for COc1ccc(NC(=O)CN2C(=O)C(c3ccccc3)=NC23CCCCCC3)cc1 ?
Pf apPOL inh: -11.4; mHTT CaM bind: 9.0

What do the screens show for `O=C(O)CN1C(=O)C(=Cc2ccc(-c3cccc4c3C(=O)c3ccccc3C4=O)o2)SC1=S`?
Pf apPOL inh: 94.8*; mHTT CaM bind: 39.2

Results for CCCN(CCC)CCCNC(=O)C1CCN(c2nc3cccnc3s2)CC1 ?
Pf apPOL inh: 3.4; mHTT CaM bind: -1.0

Results for O=C(/C=C/c1ccc2c(c1)OCO2)Nc1c2c(nn1-c1ccc(F)cc1)CSC2 ?
Pf apPOL inh: -2.8; mHTT CaM bind: 23.0

How did CCN(c1ccc(F)cc1)S(=O)(=O)c1cc(Br)cc2c1N(C(=O)C1CC1)CC2 do in these assays?
Pf apPOL inh: -7.0; mHTT CaM bind: 19.0

Results for O=C1C(=O)N(C(c2ccccc2)c2ccc(Cl)cc2)c2ccccc21 (centres undefined) ?
Pf apPOL inh: -1.8; mHTT CaM bind: 93.0*

What do the screens show for `NNC(=O)C(=O)Nc1ccc(Cl)cc1Cl`?
Pf apPOL inh: 2.6

What do the screens show for `O=C(CSc1nc2ccccc2o1)NCCSCc1ccco1`?
Pf apPOL inh: 62.9*

What do the screens show for `CCOc1ccc(CN2CCc3nc(Nc4cccc(OC)c4)ncc3C2)cc1`?
Pf apPOL inh: -11.9; mHTT CaM bind: 20.0

Results for COc1cc(/C=C2\C(=O)NN(c3ccc(Cl)c(Cl)c3)C2=O)ccc1O ?
Pf apPOL inh: -4.9; mHTT CaM bind: 34.0

How did CCn1cc2c3c(cccc31)CN(C(=O)CCc1ccc(OC)cc1)CC2 do in these assays?
Pf apPOL inh: -4.2; mHTT CaM bind: 58.5*

How did CCOc1ccc(N2C(=O)CS/C2=C(\C(Cl)=C(Cl)Cl)[N+](=O)[O-])cc1 do in these assays?
Pf apPOL inh: -9.6; mHTT CaM bind: 57.0*

Results for COc1cc(OC)c(C2CC(c3cccc(Br)c3)Nc3nnnn32)cc1OC (centres undefined) ?
Pf apPOL inh: 1.4; mHTT CaM bind: 41.1

How did COc1ccc(-c2cc3nc4c(c(=O)n3[nH]2)CN(C(=O)Cc2cccc(C)c2)CC4)cc1 do in these assays?
Pf apPOL inh: 4.0; mHTT CaM bind: 36.7

How did CCN1CCCc2cc(CCNC(=O)Nc3ccc(OC)c(OC)c3)ccc21 do in these assays?
Pf apPOL inh: -1.9; mHTT CaM bind: 86.1*

How did Cc1ccc(C(=O)N(C)C)c(C2CCN(C(=O)Nc3cccc(Cl)c3)CC2)n1 do in these assays?
Pf apPOL inh: -5.8; mHTT CaM bind: -7.9

What do the screens show for `COc1ccc(C(=O)N2N=C(c3cccc(Br)c3)CC2(O)C(F)(F)F)cc1` (centres undefined)?
Pf apPOL inh: 0.2; mHTT CaM bind: 50.0*

What do the screens show for `CCCCNC(=O)c1cnn2c(C)c(Cc3ccc(Cl)cc3)c(C)nc12`?
Pf apPOL inh: -6.0; mHTT CaM bind: 11.0

How did CN(C)c1ccc(-c2nc(-c3ccc(=O)[nH]c3)no2)cc1 do in these assays?
Pf apPOL inh: 14.2; mHTT CaM bind: -0.9

What do the screens show for `COc1ccc(-c2nc3cccnc3n2C2CCN(C(=O)c3ccc(Cl)s3)C2)cc1` (centres undefined)?
Pf apPOL inh: -2.9; mHTT CaM bind: 70.3*

How did CCOc1cc(/C=C2/C(=O)ON=C2C)ccc1OCc1ccc(Cl)cc1 do in these assays?
Pf apPOL inh: -6.8; mHTT CaM bind: -5.0

Results for CCC(=O)Nc1nc(C)c(-c2csc(Nc3cc(C)ccn3)n2)s1 ?
Pf apPOL inh: -2.9; mHTT CaM bind: 35.0

Results for CC(=O)Nc1ccc(N2C(=O)/C(=C/c3ccc(Cl)cc3)C=C2c2ccccc2)cc1 ?
Pf apPOL inh: -1.0; mHTT CaM bind: 31.0

Results for CCOc1ccc(N=c2scc(-c3ccc(F)cc3)n2CCCO)cc1 ?
Pf apPOL inh: -6.9; mHTT CaM bind: 31.0

How did CC(C)Cn1c(C2CCN(S(=O)(=O)c3cccc(Cl)c3)C2)nc2ccncc21 (centres undefined) do in these assays?
Pf apPOL inh: -9.0; mHTT CaM bind: 1.1

What do the screens show for `O=C(Nc1nccnc1C(=O)N1CCCC1)c1ccccc1`?
Pf apPOL inh: -0.9; mHTT CaM bind: -3.0

What do the screens show for `Cc1ccc(-c2n[nH]c3c2CN(C(=O)c2ccoc2)CC3)cc1`?
Pf apPOL inh: -9.3; mHTT CaM bind: 9.8

How did CC(=O)Oc1ccc2c(c1)OC(=Cc1ccc(Cl)c(Cl)c1)C2=O do in these assays?
Pf apPOL inh: -2.2; mHTT CaM bind: 18.5

How did O=C1N=C(N2CCOCC2)S/C1=C\c1ccc(-c2ccccc2)o1 do in these assays?
Pf apPOL inh: -1.6; mHTT CaM bind: 80.0*

How did O=C(NC1CCCCC1)/C(=C\c1ccc2c(c1)OCO2)NC(=O)c1ccccc1Cl do in these assays?
Pf apPOL inh: 6.9; mHTT CaM bind: 1.0

What do the screens show for `COc1ccccc1-c1nc(C2CCN(C(=O)COc3ccccc3)CC2)no1`?
Pf apPOL inh: -6.8; mHTT CaM bind: 18.2

Results for Cc1ccc(-n2ncc3c(NC4CCCCCC4)ncnc32)c(C)c1 ?
Pf apPOL inh: 1.1; mHTT CaM bind: 16.0

What do the screens show for `O=C(NCCOc1ccc(-c2ccccn2)nn1)c1cc(Cl)ccc1Cl`?
Pf apPOL inh: 2.9; mHTT CaM bind: 100.2*

Results for CC(C)Cc1nc(SCC(=O)Nc2ccccc2)n[nH]1 ?
Pf apPOL inh: 2.3; mHTT CaM bind: -3.7

What do the screens show for `CNC(=O)N1CCCN(C2CCN(Cc3ccc(F)cc3)C2=O)CC1` (centres undefined)?
Pf apPOL inh: 1.0; mHTT CaM bind: 1.0

How did CC(C)C[C@H](CO)N(Cc1ccccc1)S(=O)(=O)N(Cc1ccccc1)[C@@H](CO)CC(C)C do in these assays?
Pf apPOL inh: -5.0; mHTT CaM bind: 75.2*

Results for CCCN1CCN(c2ncc3c(n2)CCN(Cc2cccc(Br)c2)C3)CC1 ?
Pf apPOL inh: -5.8; mHTT CaM bind: 45.2

What do the screens show for `Cc1cccc(-c2cc(O)cc3sc(=O)oc23)c1`?
Pf apPOL inh: 5.1; mHTT CaM bind: 91.0*

How did OCCNCCOc1ccc(Br)cc1Cl do in these assays?
Pf apPOL inh: -1.7; mHTT CaM bind: 99.9*

What do the screens show for `COc1ccc(-c2c3c(=O)n(C)c(=O)n(C)c3cn2-c2ccccc2C)cc1`?
Pf apPOL inh: 54.3*; mHTT CaM bind: 8.0

Results for CN1OCC(S(=O)(=O)N(C)Cc2ccccc2)C1c1cc(F)ccc1F (centres undefined) ?
Pf apPOL inh: -3.4; mHTT CaM bind: -8.6

Results for CC(C)c1ccc(S(=O)(=O)N2CCN(C)c3ccccc32)cc1 ?
Pf apPOL inh: 2.0; mHTT CaM bind: 41.0

How did O=C1C=CC(=NS(=O)(=O)c2ccccc2)C=C1Br do in these assays?
Pf apPOL inh: -5.2; mHTT CaM bind: 57.0*
